Assay results from PubChem BioAssay AID1159580 (chemical genetic matrix, 2015).
The campaign covered roughly 5,500 compounds. About 2,000 (36%) were called active. About 18% were inconclusive and are not listed. The list shows a part of the results. Unmarked numbers belong to inactive results. No stated cut-off is given here; in the data, active means normalized growth mostly below about 0.91 (no sharp cut-off); inconclusive means no clear call, values can overlap the other calls; inactive means mostly above about 0.92.

Assay: chemical genetic growth profiling, strain panel (AID 1159580);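 further: tested at 20 µM; growth read once vehicle control cultures reached saturation at 30 °C; 1 = growth at the plate median or of vehicle wells; lower values mean less growth of the strain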
Conditions: growth OD

In the case of `CC(=O)Nc1ccc(OC(=O)c2ccccc2O)cc1`, the normalized growth (S. cerevisiae deletion strains, locus YJR066W, strain TOR1, active compounds read low) is reported as 0.929, the normalized growth (S. cerevisiae deletion strains, locus YJR075W, strain HOC1, active compounds read low) is reported as 0.85 (active) and the normalized growth (S. cerevisiae deletion strains, locus YKL009W, strain mrt4, active compounds read low) is reported as 0.848 (active). The normalized growth (S. cerevisiae deletion strains, locus YKL068W, active compounds read low) was 0.96, the normalized growth (S. cerevisiae deletion strains, locus YKL085W, strain MDH1 (second series), active compounds read low) was 0.95 and the normalized growth (S. cerevisiae deletion strains, locus YKL085W, strain MDH1, active compounds read low) was 0.95. The normalized growth (S. cerevisiae deletion strains, locus YKL160W, strain elf1, active compounds read low) was 0.978, the normalized growth (S. cerevisiae deletion strains, locus YKL190W, strain CNB1, active compounds read low) was 0.987 and the normalized growth (S. cerevisiae deletion strains, locus YKR001C, strain vps1, active compounds read low) was 0.794 (active). It also gave a normalized growth (S. cerevisiae deletion strains, locus YKR026C, strain gcn3, active compounds read low) of 0.965, a normalized growth (S. cerevisiae deletion strains, locus YKR091W, strain srl3, active compounds read low) of 0.962 and a normalized growth (S. cerevisiae deletion strains, locus YLL001W, strain dnm1, active compounds read low) of 0.96. The normalized growth (S. cerevisiae deletion strains, locus YLL026W, active compounds read low) was 0.978, the normalized growth (S. cerevisiae deletion strains, locus YLL041C, strain sdh2, active compounds read low) was 0.995 and the normalized growth (S. cerevisiae deletion strains, locus YLR027C, strain aat2, active compounds read low) was 0.992. The normalized growth (S. cerevisiae deletion strains, locus YLR039C, strain RIC1, active compounds read low) was 0.676, the normalized growth (S. cerevisiae deletion strains, locus YLR058C, strain SHM2, active compounds read low) was 0.941 and the normalized growth (S. cerevisiae deletion strains, locus YLR102C, strain apc9, active compounds read low) was 0.943. The normalized growth (S. cerevisiae deletion strains, locus YLR113W, strain HOG1, active compounds read low) was 0.901, the normalized growth (S. cerevisiae deletion strains, locus YLR221C, strain rsa3, active compounds read low) was 0.871 (active) and the normalized growth (S. cerevisiae deletion strains, locus YLR258W, strain gsy2, active compounds read low) was 0.918. The normalized growth (S. cerevisiae deletion strains, locus YLR262C, strain YPT6 (second series), active compounds read low) was 0.972, the normalized growth (S. cerevisiae deletion strains, locus YLR262C, strain YPT6, active compounds read low) was 0.733 and the normalized growth (S. cerevisiae deletion strains, locus YLR268W, strain sec22, active compounds read low) was 0.894. For the same compound, the normalized growth (S. cerevisiae deletion strains, locus YLR320W, strain mms22, active compounds read low) was 0.832 (active), the normalized growth (S. cerevisiae deletion strains, locus YLR330W, strain CHS5, active compounds read low) was 0.959 and the normalized growth (S. cerevisiae deletion strains, locus YLR342W, strain FKS1 (second series), active compounds read low) was 0.938. For the same compound, the normalized growth (S. cerevisiae deletion strains, locus YLR342W, strain FKS1, active compounds read low) was 1.01, the normalized growth (S. cerevisiae deletion strains, locus YLR357W, strain rsc2, active compounds read low) was 0.929 and the normalized growth (S. cerevisiae deletion strains, locus YLR370C, strain arc18, active compounds read low) was 0.934. For the same compound, the normalized growth (S. cerevisiae deletion strains, locus YLR371W, strain rom2, active compounds read low) was 0.952, the normalized growth (S. cerevisiae deletion strains, locus YLR384C, strain iki3, active compounds read low) was 1 and the normalized growth (S. cerevisiae deletion strains, locus YLR418C, strain cdc73, active compounds read low) was 0.682 (active). The normalized growth (S. cerevisiae deletion strains, locus YML016C, strain PPZ1, active compounds read low) was 0.977, the normalized growth (S. cerevisiae deletion strains, locus YML032C, strain rad52, active compounds read low) was 0.897 (active) and the normalized growth (S. cerevisiae deletion strains, locus YML120C, strain ndi1, active compounds read low) was 0.951. The normalized growth (S. cerevisiae deletion strains, locus YML124C, strain tub3, active compounds read low) was 0.955, the normalized growth (S. cerevisiae deletion strains, locus YMR058W, strain fet3, active compounds read low) was 0.939 and the normalized growth (S. cerevisiae deletion strains, locus YMR078C, strain ctf18, active compounds read low) was 0.935. For the same compound, the normalized growth (S. cerevisiae deletion strains, locus YMR125W, strain sto1, active compounds read low) was 0.982, the normalized growth (S. cerevisiae deletion strains, locus YMR129W, active compounds read low) was 0.989 and the normalized growth (S. cerevisiae deletion strains, locus YMR205C, strain PFK2, active compounds read low) was 0.967. For the same compound, the normalized growth (S. cerevisiae deletion strains, locus YMR223W, strain ubp8, active compounds read low) was 0.938, the normalized growth (S. cerevisiae deletion strains, locus YMR231W, strain pep5, active compounds read low) was 1.01 and the normalized growth (S. cerevisiae deletion strains, locus YMR307W, strain GAS1, active compounds read low) was 0.707. The normalized growth (S. cerevisiae deletion strains, locus YNL067W, strain RPL9B, active compounds read low) was 0.897, the normalized growth (S. cerevisiae deletion strains, locus YNL071W, strain lat1, active compounds read low) was 0.809 (active) and the normalized growth (S. cerevisiae deletion strains, locus YNL153C, strain GIM3, active compounds read low) was 0.936. For the same compound, the normalized growth (S. cerevisiae deletion strains, locus YNL183C, strain NPR1, active compounds read low) was 0.858, the normalized growth (S. cerevisiae deletion strains, locus YNL209W, strain ssb2, active compounds read low) was 0.95 and the normalized growth (S. cerevisiae deletion strains, locus YNL233W, strain BNI4, active compounds read low) was 0.832 (active). The normalized growth (S. cerevisiae deletion strains, locus YNL248C, strain rpa49, active compounds read low) was 0.862 (active), the normalized growth (S. cerevisiae deletion strains, locus YNL250W, strain rad50, active compounds read low) was 0.978 and the normalized growth (S. cerevisiae deletion strains, locus YNL271C, strain bni1, active compounds read low) was 0.955. For the same compound, the normalized growth (S. cerevisiae deletion strains, locus YNL298W, strain CLA4, active compounds read low) was 0.925, the normalized growth (S. cerevisiae deletion strains, locus YNL307C, strain MCK1, active compounds read low) was 0.576 (active) and the normalized growth (S. cerevisiae deletion strains, locus YNL322C, strain KRE1 (second series), active compounds read low) was 0.888 (active). The normalized growth (S. cerevisiae deletion strains, locus YNR049C, strain mso1, active compounds read low) was 0.964, the normalized growth (S. cerevisiae deletion strains, locus YNR052C, strain pop2, active compounds read low) was 0.98 and the normalized growth (S. cerevisiae deletion strains, locus YOL006C, strain TOP1, active compounds read low) was 0.463 (active). For the same compound, the normalized growth (S. cerevisiae deletion strains, locus YOL012C, strain htz1) was 0.544, the normalized growth (S. cerevisiae deletion strains, locus YOL147C, strain pex11, active compounds read low) was 0.943 and the normalized growth (S. cerevisiae deletion strains, locus YOR001W, strain rrp6, active compounds read low) was 0.962. It also gave a normalized growth (S. cerevisiae deletion strains, locus YOR061W, strain CKA2, active compounds read low) of 0.967, a normalized growth (S. cerevisiae deletion strains, locus YOR069W, strain VPS5, active compounds read low) of 0.985 and a normalized growth (S. cerevisiae deletion strains, locus YOR070C, strain gyp1, active compounds read low) of 0.932. It also gave a normalized growth (S. cerevisiae deletion strains, locus YOR080W, strain dia2, active compounds read low) of 1.02, a normalized growth (S. cerevisiae deletion strains, locus YOR083W, strain WHI5, active compounds read low) of 0.928 and a normalized growth (S. cerevisiae deletion strains, locus YOR106W, strain vam3, active compounds read low) of 0.954. The normalized growth (S. cerevisiae deletion strains, locus YOR136W, strain idh2, active compounds read low) was 0.948, the normalized growth (S. cerevisiae deletion strains, locus YOR144C, strain elg1, active compounds read low) was 0.947 and the normalized growth (S. cerevisiae deletion strains, locus YOR184W, strain ser1, active compounds read low) was 0.756 (active). The normalized growth (S. cerevisiae deletion strains, locus YOR231W, strain MKK1, active compounds read low) was 0.909, the normalized growth (S. cerevisiae deletion strains, locus YOR265W, strain rbl2, active compounds read low) was 0.987 and the normalized growth (S. cerevisiae deletion strains, locus YOR270C, strain vph1, active compounds read low) was 0.635 (active). For the same compound, the normalized growth (S. cerevisiae deletion strains, locus YOR290C, strain snf2, active compounds read low) was 0.857 (active), the normalized growth (S. cerevisiae deletion strains, locus YOR316C, strain cot1, active compounds read low) was 0.947 and the normalized growth (S. cerevisiae deletion strains, locus YPL051W, strain arl3, active compounds read low) was 0.957. For the same compound, the normalized growth (S. cerevisiae deletion strains, locus YPL078C, strain atp4, active compounds read low) was 0.83 (active), the normalized growth (S. cerevisiae deletion strains, locus YPL106C, strain sse1, active compounds read low) was 0.926 and the normalized growth (S. cerevisiae deletion strains, locus YPL240C, strain hsp82, active compounds read low) was 0.973. It also gave a normalized growth (S. cerevisiae deletion strains, locus YPL241C, strain CIN2, active compounds read low) of 0.977, a normalized growth (S. cerevisiae deletion strains, locus YPL256C, strain CLN2, active compounds read low) of 0.881 and a normalized growth (S. cerevisiae deletion strains, locus YPR119W, strain clb2, active compounds read low) of 0.941. It also gave a normalized growth (S. cerevisiae deletion strains, locus YPR141C, strain kar3, active compounds read low) of 0.967, a normalized growth (S. cerevisiae deletion strains, locus YPR163C, strain tif3, active compounds read low) of 0.931 and a normalized growth (S. cerevisiae deletion strains, locus YPR167C, strain met16, active compounds read low) of 0.94. It also gave a normalized growth (S. cerevisiae deletion strains, strain wtn01, active compounds read low) of 0.915 and a normalized growth (S. cerevisiae strains, strain wild type, active compounds read low) of 0.952.
